From PubChem BioAssay (NCI)
About 83,000 compounds went through this panel and 20% of them were active in at least one assay; those are over-represented in the sample as a whole.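 In brief: 96-well plates, 48 h treatment, single concentration, percent growth endpoint.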 A number with no mark means an inactive call. Calls of active or inactive are those of the source. Rule for the calls: active = growth percent below 10; inactive = the rest.

Assays:
Test in all cases: NCI-60 one-dose screen, 48 h (100 = growth as untreated, 0 = no growth, -100 = all killed)
T-47D breast = settings: 10 µM unless noted
BT-549 breast = settings: 10 µM unless noted
MDA-MB-435 melanoma = settings: 10 µM unless noted
SW-620 colon = settings: 10 µM unless noted
MCF7 breast = settings: 10 µM unless noted
HCT-116 colon = settings: 10 µM unless noted
HCC-2998 colon = settings: 10 µM
KM12 colon = settings: 10 µM unless noted

Structure (SMILES)	growth (T-47D breast)	growth (BT-549 breast)	growth (MDA-MB-435 melanoma)	growth (SW-620 colon)	growth (MCF7 breast)	growth (HCT-116 colon)	growth (HCC-2998 colon)	growth (KM12 colon)
COC(=O)[C@H](C)NC(=O)[C@@H](OC)[C@@H]1Cc2cc3cc(OC4CC(OC5CC(O)C(O)C(C)O5)C(O)C(C)O4)c(C)c(O)c3c(O)c2C(=O)[C@H]1OC1CC(OC2CC(OC3CC(C)(O)C(O)C(C)O3)C(O)C(C)O2)C(O)C(C)O1 (stereo not given in full)	2.98% (active)	-32.5% (active)	-39.3% (active)	10.2%	8.55% (active)	4.37% (active)	-44% (active)	5.08% (active)
COC(=O)[C@]12CC[C@@H](C)[C@H](C)[C@@H]1C1=CC[C@@H]3[C@@]4(C)C(C#N)=CC(C)=C4CC[C@@]3(C)[C@]1(C)CC2	68.2%	98.7%	88.1%	87.2%	90.1%	68.4%	80%	84.6%
O=C1C=CC2(NN=C(c3ccccc3)N2c2cccc(Cl)c2)C(Cl)=C1 (stereo not given)	37.9%	88.5%	86.3%	90.2%	79%	73.4%	105%	78.1%
C=CC(=O)N1CCC[C@H](n2c(=O)n(-c3ccc(Oc4ccccc4)cc3)c3c(N)ncnc32)C1	37.7%	91.9%	101%	97.4%	86.5%	74%	100%	92.1%
CS(=O)(=O)CCNCc1ccc(-c2ccc3ncnc(Nc4ccc(OCc5cccc(F)c5)c(Cl)c4)c3c2)o1	-11.9% (active)	8.25% (active)	31.2%	-56.1% (active)	-39.3% (active)	41.2%	-83.6% (active)	-34.9% (active)
COc1cc2c(cc1O)c(=O)n(CCN(C)C)c1c3cc4c(cc3ncc21)OCO4	4.79% (active)	-15.5% (active)	-59.7% (active)	1.96% (active)	2.14% (active)	2.63% (active)	-38.6% (active)	-11.6% (active)
O=C(Cn1cncn1)Nc1ccc(-c2nc3ccccc3s2)cc1	64.9%	91.5%	105%	106%	36.1%	95.4%	93.9%	98.2%
N#Cc1c(-c2ccc(C(F)(F)F)cc2)c(F)c(NCCC2CCC(O)C2)n2c1nc1ccccc12 (stereo not given)	67.9%	30.1%	84.1%	55.6%	46.2%	30.7%	80.7%	57.9%
COc1ccc(-c2cc3c(C)nc(N)nc3n(C3CCC(OCCO)CC3)c2=O)cn1 (stereo not given)	-50.5% (active)	-18.1% (active)	-18.5% (active)	7.56% (active)	1.58% (active)	7.89% (active)	-0.799% (active)	5.53% (active)
C[C@]12O[C@H](C[C@]1(O)CO)n1c3ccccc3c3c4c(c5c6ccccc6n2c5c31)CNC4=O	-24.4% (active)	-68.5% (active)	-80.1% (active)	3.8% (active)	-55.2% (active)	0.7% (active)	-49.6% (active)	-18.5% (active)
O=C(NO)c1ccc(Cn2c(=O)n(-c3ccccc3F)c(=O)c3ccccc32)cc1	8.62% (active)	21.3%	-78.7% (active)	0.226% (active)	20.8%	-3.7% (active)	-32.9% (active)	-40.7% (active)
Cn1ccnc1C(=O)/C=C/c1ccc(CC(=O)Nc2ccc(C(F)(F)F)cc2)cc1	3.52% (active)	3.71% (active)	30.6%	7.25% (active)	8.41% (active)	6.67% (active)	0.221% (active)	4.24% (active)
CCCCCC(=O)OCc1ccc(Cl)c(Cl)c1	105%	109%	109%	109%	93.9%	101%	94.8%	103%
Clc1ccc(Nc2nccc(Nc3ccc4[nH]ncc4c3)n2)cc1	30.1%	53%	55.8%	33%	25%	39.4%	94.3%	9.06% (active)
Cc1ccc(NC(=O)c2ccc(CN3CCN(C)CC3)cc2)cc1Nc1nc(-c2cccnc2)cs1	-9.37% (active)	41.2%	45.4%	42.1%	28.5%	18.1%	68.3%	51.7%
CN1CCN(CCCOc2cccc3nc(Nc4ccc(Cl)c(C(F)(F)F)c4)ccc23)CC1	16.4%	59.1%	-21.4% (active)	-54.8% (active)	-67.3% (active)	-82.7% (active)	-90.8% (active)	-78% (active)
CCC1(/C=N/NC(N)=S)NC(=O)NC1=O (stereo not given)	104%	103%	105%	114%	97.7%	101%	115%	113%
CCCCCCCC12Cc3ccccc3C1=Nc1c(c3ccccc3n1C)C2=O (stereo not given)	72.4%	108%	105%	97%	80.2%	73.9%	96.3%	94.2%
NC(=O)Nc1cc(-c2cccc(F)c2)sc1C(=O)N[C@H]1CCCNC1	15.1%	-60.9% (active)	-25.8% (active)	-7.1% (active)	14.3%	-9.03% (active)	-34.6% (active)	1.83% (active)
CC(C)(C)C(=O)OCOP(=O)(OCOC(=O)C(C)(C)C)C1CCCN(OC(=O)c2ccccc2)C1=O (stereo not given)	13.8%	7.84% (active)	45.2%	45.1%	0.983% (active)	13%	25.2%	5.57% (active)
Cc1cnc(Nc2ccc(OCCN3CCCC3)cc2)nc1Nc1cccc(S(=O)(=O)NC(C)(C)C)c1	12.5%	-0.344% (active)	13.5%	-21.3% (active)	0.924% (active)	1.03% (active)	-25.9% (active)	5.75% (active)
C/C(=N\NC(=O)Cn1c(-c2ccc(S(C)(=O)=O)cc2)nc2ccccc21)c1ccc(Cl)cc1	81.3%	85%	97.4%	101%	82.9%	83.1%	106%	95.6%
O=C(Cc1ccc(/C=C/C(=O)c2ncc[nH]2)cc1)Nc1ccc(Br)cc1	17.5%	20.5%	43.5%	2.37% (active)	11.8%	-40.2% (active)	78.6%	-43.3% (active)
CC1=CC2c3oc(-c4ccccc4)c(C(=O)c4ccccc4)c3CNC2C=C1 (stereo not given)	91.3%	103%	107%	97.1%	84.2%	92.2%	102%	101%
CCOc1cc2ncc(C#N)c(Nc3ccc(F)c(Cl)c3)c2cc1NC(=O)/C=C/CN(C)C	-41.1% (active)	-35.8% (active)	-87.2% (active)	-53.8% (active)	-41.7% (active)	-79.7% (active)	-49.2% (active)	-83.8% (active)
C[N+](C)(CCOC(c1ccccc1)c1ccccc1)CC(=O)OCc1ccccc1	120%	94.8%	97.9%	108%	97%	105%	106%	99.9%
COc1cc(Nc2ncc3c(n2)-c2ccc(Cl)cc2C(c2c(F)cccc2OC)=NC3)ccc1C(=O)O	79.6%	62.8%	85.9%	54.7%	42.5%	45.3%	87.5%	28.3%
Cn1ccnc1C(=O)/C=C/c1ccc(CC(=O)Nc2ccc(S(F)(F)(F)(F)F)cc2)cc1	-7.73% (active)	-50.6% (active)	15.1%	3.88% (active)	10.2%	-63.5% (active)	-65.1% (active)	-56.9% (active)
Cn1cnc2c(F)c(Nc3ccc(Br)cc3Cl)c(C(=O)NOCCO)cc21	70%	78.5%	33.3%	24.2%	96%	17.6%	-10.2% (active)	28.6%
Nc1nc(N)c2nc(-c3cccc(O)c3)c(-c3cccc(O)c3)nc2n1	2.15% (active)	47.8%	97.4%	90.8%	70.1%	77.9%	94.6%	90.6%
